# Results taken from the supplement of paper PMC3334620.
# Over roughly 33,000 sequences, “E-score (-0.5 to 0.5)” has its median near -0.035; the highest 2% begin near 0.35. What follows is part of a selection rich in the highest values, with near analogues and random picks from the rest.
# Target: T1, Pdr3 (UniProt P33200)
# T1 sequence: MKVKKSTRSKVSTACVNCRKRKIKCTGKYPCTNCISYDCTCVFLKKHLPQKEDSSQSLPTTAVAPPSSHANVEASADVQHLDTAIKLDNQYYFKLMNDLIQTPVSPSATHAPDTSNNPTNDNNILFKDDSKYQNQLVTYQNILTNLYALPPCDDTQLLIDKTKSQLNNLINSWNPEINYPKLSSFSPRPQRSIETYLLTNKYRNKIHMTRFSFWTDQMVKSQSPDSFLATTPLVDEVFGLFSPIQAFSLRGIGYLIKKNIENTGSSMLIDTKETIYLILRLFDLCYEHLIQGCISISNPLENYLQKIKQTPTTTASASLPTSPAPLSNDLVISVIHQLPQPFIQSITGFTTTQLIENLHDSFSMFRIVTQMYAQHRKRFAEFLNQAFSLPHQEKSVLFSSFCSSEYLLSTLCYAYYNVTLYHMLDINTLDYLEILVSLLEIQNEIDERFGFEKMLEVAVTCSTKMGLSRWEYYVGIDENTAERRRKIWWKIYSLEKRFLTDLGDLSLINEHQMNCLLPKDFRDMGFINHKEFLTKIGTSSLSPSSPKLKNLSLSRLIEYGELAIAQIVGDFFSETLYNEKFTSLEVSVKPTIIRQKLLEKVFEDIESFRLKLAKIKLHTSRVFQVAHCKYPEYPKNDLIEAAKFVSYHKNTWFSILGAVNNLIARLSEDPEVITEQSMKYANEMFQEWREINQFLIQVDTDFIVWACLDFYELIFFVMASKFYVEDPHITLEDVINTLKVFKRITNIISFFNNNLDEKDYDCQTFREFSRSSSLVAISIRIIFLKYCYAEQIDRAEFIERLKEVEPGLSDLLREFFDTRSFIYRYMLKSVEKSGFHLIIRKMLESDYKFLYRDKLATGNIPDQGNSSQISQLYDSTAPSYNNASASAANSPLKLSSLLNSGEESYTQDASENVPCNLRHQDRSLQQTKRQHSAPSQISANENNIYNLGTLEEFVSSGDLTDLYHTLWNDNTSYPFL
# Assay: PBM E-score (8-mer binding enrichment) (E-score (-0.5 to 0.5)); higher = stronger / more preferred TF binding
# Conditions: protein concentration: 200 nM; construct: GST-full length
# Method: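 Universal 'all 10-mer' protein binding microarrays (Agilent AMADID 015681) probed with GST-tagged S. cerevisiae TFs (full-length or DBD) made by in vitro transcription/translation (PURExpress), about 100-200 nM. Bound TF was detected with fluorescent anti-GST. Each ungapped 8-mer (which stands for itself and its reverse complement) is scored by the PBM enrichment score (E-score), a modified Wilcoxon-Mann-Whitney statistic from -0.5 to +0.5, computed with the Universal PBM Analysis Suite. Scale: above 0.35 generally sequence-specific binding.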
row,Sequence,PBM E-score
1,CCCGGCGC,0.26
2,GAACCGGC,0.247
3,AAAACTAC,0.179
4,AAGGGATT,-0.172
5,CAGGAACG,-0.0257
6,CGGTGCCA,-0.115
7,CGGGGTTA,0.304
8,TAGTCATA,-0.247
9,GAATGGGC,0.186
10,AGCACCAA,-0.0317
11,ATCGGATA,0.325
12,GAGCGGGC,0.113
13,GACGGAAA,0.43
14,CTAGGACA,-0.0782
15,GTCAGAAC,-0.132
16,ATTTTCTA,-0.183
17,GGGCGGAA,0.414
18,CGGGATTA,0.404
19,AGCTGGAG,-0.163
20,GGGAACGA,0.0381
21,GTCGGCTA,0.0468
22,GAACGCAA,0.133
23,CGAACGAA,0.0784
24,ACCGCGAT,0.177
25,AGGTTAGA,-0.00179

row,Sequence,PBM E-score
1,ACGGTTAT,-0.0715
2,CATACGGC,0.143
3,CCACCCCG,0.165
4,GCGGAAAA,0.397
5,TGCGCCAA,0.053
6,CGGGAAAA,0.221
7,AGATTCCT,-0.088
8,CTTCATCC,-0.00929
9,GCTACCAC,-0.16
10,ACGGGACA,0.311
11,CCCGCCCC,0.357
12,ATCCGTTA,0.364
13,CTTCACCA,-0.153
14,CACGCGGG,0.0841
15,GAACATAC,0.0175
16,CCCGGCGA,0.296
17,ATCTGATA,-0.18
18,GCTTTCAC,-0.107
19,GTCCCTGA,-0.23
20,CCGGAAGC,0.444
21,ATCGGGGG,0.0408
22,GCGGATGA,0.303
23,CCCCACGA,-0.0538
24,AGCAGATC,-0.0743
25,CCCCCGCG,0.349

row,Sequence,PBM E-score
1,ATGGATAC,-0.0299
2,TCCGTCAA,0.375
3,TCGGGAAA,0.309
4,CTTCCAAA,-0.155
5,CCGGGGAG,0.332
6,GCGGGCCA,0.0261
7,AACTGATA,0.0335
8,CCATTCCC,0.101
9,AGAGTAGC,-0.228
10,CAACCGGA,0.379
11,ACAGGGTA,-0.12
12,AACTGTAG,-0.124
13,ATGCGGAG,0.0777
14,GGGAACAA,0.188
15,GGCGGTAA,0.326
16,CGCAGATC,-0.0483
17,ACCGGAGC,0.356
18,GAAAGCCC,0.201
19,TAAACCAA,-0.263
20,CCGCTCCG,0.378
21,GCCGTGGA,0.258
22,CACCGACC,0.0698
23,GACCGGGC,0.0834
24,GGGGTCAA,-0.0321
25,GCTCGTAC,-0.126

row,Sequence,PBM E-score
1,CCGAGCCA,0.295
2,AGCTAGTC,-0.0629
3,CGCCGGCG,0.452
4,ATCCCGGG,0.455
5,CTCGGACA,0.285
6,CCGGCCTA,0.184
7,TAGGAAGA,-0.204
8,CGGAAAAC,0.375
9,CCCGCGAA,0.206
10,CACCGTCA,0.00596
11,GAAACGGA,0.395
12,CACGGACC,0.378
13,CGGTGTAG,-0.0315
14,AAAGTTGA,-0.0975
15,AAACGCGG,0.245
16,AGGAATAG,-0.072
17,AATATTAA,0.244
18,GTCCGGTA,0.181
19,ATAGAAAG,-0.0611
20,CGCGGTAA,0.36
21,ACGGGACC,0.241
22,ATTGTGGC,0.0289
23,GGAAGACC,0.202
24,CACCGGAG,0.253
25,CGGAAAAG,0.415

row,Sequence,PBM E-score
1,ACTCCGGG,0.369
2,GAGTTGGC,0.115
3,ACCCTCAA,-0.158
4,ATCATTGA,-0.0198
5,TCCGGACA,0.447
6,ATAAATAC,0.176
7,ACGCCGAC,0.163
8,CCTTTCCA,-0.0113
9,CGCGGGTC,0.331
10,AACGTGAT,-0.0792
11,CGCTATCC,0.158
12,CATCCCCC,0.0287
13,CGGAACAC,0.483
14,ATTTCCAC,0.131
15,CCCGTGGA,0.395
16,CGGGGTAA,0.267
17,CACGGATA,0.373
18,AGAACGTA,-0.0336
19,AGCACCCT,-0.284
20,AATTCGGG,0.153
21,GGTCGGAC,0.15
22,GAGACTCA,-0.204
23,CCGGCGGC,0.325
24,CGGAGCAG,0.403
25,ACAAGGTG,-0.125

row,Sequence,PBM E-score
1,TCTCGGAA,0.444
2,AACTGTAC,-0.229
3,ATCACCCC,0.0523
4,GTTCAAAC,-0.0193
5,GCCGCGGC,0.484
6,GTATGGAC,0.0423
7,AGGAACTC,0.0544
8,CAGCATGG,-0.00655
9,CCAGACCG,0.0829
10,CCCCGGCA,0.189
11,GTCTCGGA,0.306
12,CGTTCGAG,-0.0996
13,GCGACCTA,0.0108
14,ATGCCGGG,0.245
15,GCTCGAAA,0.0413
16,ATTTGCAG,-0.0031
17,CAAAGAGC,-0.0254
18,AGTCCGAG,0.281
19,AGTTCCGG,0.464
20,AGTCTGCG,-0.259
21,ACCTTCCG,0.394
22,AGGCTAAA,-0.297
23,AATCGTCA,-0.112
24,AAGATTGG,0.014
25,GGGAAAGA,0.0836

row,Sequence,PBM E-score
1,GACGGATA,0.251
2,ACGTTCCT,0.0124
3,CGGGACCA,0.264
4,AAACCATT,-0.226
5,TGGATCCA,0.096
6,TAACGGGA,0.237
7,CCGTTCCG,0.477
8,CTTTCCGA,0.413
9,CTCTTTCC,0.141
10,CTTGGAGC,-0.207
11,TGCGATAA,0.0592
12,AACACGGA,0.374
13,ACTAGAGG,-0.161
14,ATAACGCG,0.168
15,CCGGACGC,0.33
16,CTACTTAC,-0.312
17,GCCACGTA,-0.208
18,GATTCCCA,0.0551
19,CTTGTTCC,0.207
20,ACCGGATG,0.249
21,CGAAGGTA,0.0358
22,ATATTCCA,0.128
23,CTTCGGTA,-0.0957
24,AATCGGAA,0.445
25,GTTCCTCA,0.0277

row,Sequence,PBM E-score
1,AGGCGGAC,0.211
2,GTGCAGTA,-0.0405
3,GTTGATCA,0.0338
4,CGGCGGAC,0.289
5,AGTTCAAG,0.0398
6,ATGGACAC,0.0372
7,GCCGGACA,0.315
8,CTTTTTTA,-0.0672
9,CTCCTCAA,-0.152
10,ACGGGTCC,0.186
11,AGGAAAGA,-0.167
12,ATTGCGGA,0.328
13,AGCCGGGG,0.152
14,ATCCGGCG,0.323
15,CCTTCCTC,-0.201
16,ACCAAAAG,-0.176
17,CACCTGCA,-0.142
18,CGGAACAA,0.476
19,AGCATTTG,-0.0766
20,ACGGCCGA,0.293
21,GGCCCCGA,0.181
22,TCCACGGA,0.477
23,CTAGAACA,0.0618
24,CTAGCAAA,-0.187
25,CGGAAATC,0.407

row,Sequence,PBM E-score
1,CCTATCCC,0.188
2,GAAACGGC,0.202
3,ATTCCGAG,0.449
4,GCTTCCTA,-0.205
5,AGTTCCGA,0.456
6,CCTCTACC,-0.104
7,ACGCCCAA,0.00636
8,CCCCCGGG,0.364
9,GAACCCCA,0.211
10,AACGGCTC,0.0795
11,CGCACGGA,0.413
12,CCCGCGGC,0.488
13,CTCTTCTC,-0.18
14,ATTACACA,-0.0105
15,AAGGCTTG,-0.0886
16,GCTTCCGA,0.405
17,CAAACCGA,-0.0979
18,CTCCGGCA,0.34
19,CCGGAACA,0.471
